GPR151 ag = activators of human GPR151. Q8TDV0. PathHunter beta-arrestin GPR151 cells, luminescence. activation, % at 11.2 µM. 1% of 650,000 active; in the data active = activation above about 4.9%;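 note: 0% = median of compound wells and 100% = cells with positive control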
TEAD-YAP inh = TEAD-YAP interaction inhibition; 1.4% of 640,000 active; AID 1259422; inhibition, % at 9.12 µM; HEK-TIYL cells, TEAD-Gal4/YAP UAS-luciferase luminescence; in the data active = inhibition above about 32%;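 note: 0% = median of test compound wells and 100% = reference inhibitor wells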
MITF primary = inhibitors of human MITF; O75030; AlphaScreen MITF homodimerization, bead proximity signal; inhibition, % at 2.6 µM; 0.91% of 650,000 active; AID 1259374; in the data active = inhibition above about 50%;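 note: 0% = vehicle wells with protein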
Target sequence (O75030 whole entry, looked up): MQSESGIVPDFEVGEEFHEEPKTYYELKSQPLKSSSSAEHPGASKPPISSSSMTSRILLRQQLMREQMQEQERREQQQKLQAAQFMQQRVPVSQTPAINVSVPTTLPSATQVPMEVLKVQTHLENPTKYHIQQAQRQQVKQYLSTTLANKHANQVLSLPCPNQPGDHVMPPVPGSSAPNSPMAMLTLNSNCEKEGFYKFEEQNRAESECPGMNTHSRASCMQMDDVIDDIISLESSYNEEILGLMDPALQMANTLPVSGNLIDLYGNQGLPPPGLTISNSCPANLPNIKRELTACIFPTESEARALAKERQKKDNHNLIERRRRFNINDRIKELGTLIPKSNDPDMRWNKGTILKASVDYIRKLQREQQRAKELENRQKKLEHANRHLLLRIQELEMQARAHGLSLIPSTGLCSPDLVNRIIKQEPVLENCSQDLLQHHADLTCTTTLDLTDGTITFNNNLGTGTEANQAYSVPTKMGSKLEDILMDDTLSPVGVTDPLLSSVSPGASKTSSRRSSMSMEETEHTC
FBW7 act = human FBW7 E3 ligase activation, primary screen | normalized activity (activation), % at 26.1 µM | 0.13% of 650,000 active | AlphaScreen FBW7–phospho-cyclin E peptide binding, activator screen; in the data active = normalized activity above about 1.9%;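 note: purified mutant Fbw7 with reduced substrate affinity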
Starred values were filed as active, the others as inactive. An excerpt weighted towards active compounds, which were near 3.4% of everything screened.

SMILES	GPR151 ag	TEAD-YAP inh	MITF primary	FBW7 act
CCN(CC)c1ccc(NC(=O)c2ccc([N+](=O)[O-])cc2)cc1	1	-32	5	0
COc1ccc(CN(Cc2ccccn2)S(=O)(=O)c2ccc(F)cc2F)cc1OC	0	5	4	0
O=C1C=C(Nc2ccc(Cl)cc2)CC(c2ccccc2)C1 (configuration not stated)	0	33*	12	0
COc1ccc(C(=O)Nc2ccc3sc(C)nc3c2)cc1	-1	-23	9	0
O=C(Nc1cccc(F)c1)c1ccc(Cl)c([N+](=O)[O-])c1	2	13	2	0
COc1ccc(NC(=O)Cn2ncn3cccc3c2=O)cc1OC	1	4	7	0
CCc1ccc(-c2nc(CSCC(=O)NCCN(C)C)c(C)o2)cc1	-1	38*	18	0
CCN(CC)c1ccc2cc(C(=O)Nc3cccc(C)c3)c(=N)oc2c1	0	-2	18	2.4*
COc1cc(C2Nc3ccc4ncccc4c3C3=C2C(=O)CCC3)ccc1OC(C)=O (configuration not stated)	0	52*	-3	0
CCOc1ccc(-c2c3cc(O)c(=O)cc-3oc3cc(O)c(O)cc23)cc1	-1	-5	111*	0
c1cn(-c2ccc(Nc3nccc(Nc4ccc(N5CCOCC5)cc4)n3)cc2)cn1	4	50*	21	0
COc1ccc(N2C(=O)NC3CC2(C)Oc2ccc(Cl)cc23)cc1OC (configuration not stated)	1	6	-1	2.2*
Cc1sc(NC(=O)CN(Cc2ccc(F)cc2)C(=O)c2ccccc2)c(C(N)=O)c1C	-1	19	-26	0
O=C(O)CCNc1cc(N2CCCCC2)c2noc3c2c1C(=O)c1ccccc1-3	3	14	89*	0
NNC(=O)/C(=C\c1cccs1)NC(=O)c1ccccc1	0	33*	2	0
Cc1cccn2c(CNCCSc3nccn3C)c(C(=O)N3CCCCC3)nc12	1	-5	5	0
CCOC(=O)N1CCN(C(=O)c2cc(-c3ccncc3)nc3ccccc23)CC1	2	52*	1	0
CC(C)C[C@H]1NC(=O)[C@@H]2C[C@H](NCc3cn(C)nc3-c3ccccc3)CN2C1=O	0	0	-8	2.5*
COc1cc(C)c(/C=C2/C(=O)NC(=O)N(Cc3ccco3)C2=O)c(OC)c1	-1	9	64*	0
CCCCCC(=O)N1c2ccccc2NC2=C(C(=O)CC(c3ccc(N(CC)CC)cc3)C2)C1c1ccco1 (configuration not stated)	0	47*	22	0
CCOC(=O)CCn1c(=O)c2c(nc3n(-c4ccc(CC)cc4)c(C)c(C)n23)n(C)c1=O	2	11	10	0
O=C1NC(=O)N(Cc2ccco2)C(=O)/C1=C\c1ccc(-c2ccc(C(=O)O)cc2)o1	-1	-2	52*	0
CCN1/C(=C/c2ccc3cc(C)ccc3[n+]2C)C=Cc2cc(C)ccc21	-1	83*	47	-1
Cc1cc(C)c(C#N)c(SC2CC(=O)N(c3ccccc3)C2=O)n1 (configuration not stated)	0	38*	3	1
O=C1C2C3CCC(O3)C2C(=O)N1c1ccc2nc3ccccc3cc2c1 (configuration not stated)	-4	80*	-2	0
SMILES	GPR151 ag	TEAD-YAP inh	MITF primary	FBW7 act
Cc1cccc(N=c2oc3ccccc3cc2-c2nc3ccccc3[nH]2)c1	-11	47*	-8	0
CCCN(CCC)S(=O)(=O)c1ccc(C)c(C)c1	-1	1	4	1
CN(Cc1ccccc1)C(=O)Cn1cnc2scc(-c3ccccc3)c2c1=O	3	32*	6	0
Cc1cc(S(=O)(=O)NCc2ccncc2)c(C)cc1Br	0	32	13	1
Cc1ccc(-c2nc(C=Nc3ccc(Br)cc3)c(O)o2)cc1	1	-3	1	0
COc1cc(Nc2nc(Nc3cnccn3)nc3c2ncn3C(C)C)cc(OC)c1OC	2	47*	5	0
CC1CCc2[nH]c3ccc(C(=O)NCCCN4CCCC4=O)cc3c2C1 (configuration not stated)	1	-26	-8	0
COc1ccc(C2C(C#N)=C(SC)NC(C)=C2C(=O)Nc2ccccc2C)cc1OC (configuration not stated)	-1	1	-10	0
COc1cc(C)c(/C=C2/C(=O)NC(=O)N(Cc3ccco3)C2=O)cc1C(C)C	0	-5	69*	0
O=C1C2C3c4ccccc4C(C(=O)O)(c4ccccc43)C2C(=O)N1c1cc(Cl)ccc1Cl (configuration not stated)	-2	1	8	0
CCCOC(=O)C1=C(C)NC2=C(C(=O)CC(c3ccc(OC)c(OC)c3)C2)C1c1cccc(C)c1 (configuration not stated)	2	33*	-10	0
CCOC(=O)c1ccc(-n2c(C)c3cnc4nn(-c5ccccc5)c(=O)c-4cc3c2C)cc1	-3	-5	-4	0
NC(=O)c1ccccc1Nc1cc(NC(=O)Cc2ccc(F)cc2)ncc1C(F)(F)F	2	95*	18	0
CCOc1ccc(/C=C/c2nc3ccccc3c(=O)o2)cc1	-8	83*	-3	0
COc1cccc(C(=O)Nc2ccc3scnc3c2)c1	-9	63*	-3	0
COc1ccc(CNc2ccnc3c(-c4ccccc4)cnn23)cc1	-1	-18	2	1.9*
CC(=NCCCO)C1=C(O)c2ccccc2C1=O	1	-10	-11	0
CCC1=NN(C(=O)Cc2ccccc2)C(O)(c2cccc(OC)c2)C1 (configuration not stated)	1	-17	-13	0
COC(=O)c1cn[nH]c1NC(=S)Nc1ccc(C)cc1C	-2	80*	5	0
Cc1ccc(S(=O)(=O)Nc2ccc(Cl)c3cccnc23)cc1	-1	58*	-11	0
CCN1CCN(Cc2ccc(NC(=O)Nc3ccccc3Cl)cc2)CC1	0	34*	19	0
COc1cc(Br)c(Nc2nc(-c3sc(NC(=O)c4ccccc4)nc3C)cs2)c(Br)c1	-5	42*	2	0
O=C1CCCN1CCCNc1nc(N2CCN(c3ccccn3)CC2)nc2c1ncn2CCN1CCCC1=O	-1	0	8	0
COCCOC(=O)c1[nH]c2c(c1C)C(=O)CC(c1ccco1)C2 (configuration not stated)	0	49*	5	0
CCOc1ccccc1N(CC(=O)Nc1ccccc1C(F)(F)F)S(C)(=O)=O	0	0	-3	0
SMILES	GPR151 ag	TEAD-YAP inh	MITF primary	FBW7 act
CN(c1ccc(Br)cc1)S(=O)(=O)c1ccc2[nH]cc(C(=O)N3CCN(c4ccccc4)CC3)c(=O)c2c1	2	10	1	0
O=C(Nc1cccc(Cl)c1)c1ccc(CN2CCc3ccccc3C2)cc1	-2	40*	-19	0
CC(=O)c1cccc(-c2cccc(C(=O)NCCN(C(C)C)C(C)C)c2)c1	2	1	-4	0
Cn1c(-c2ccccc2)c(C(C[N+](=O)[O-])c2ccc(C(F)(F)F)cc2)c2ccccc21 (configuration not stated)	-1	-7	-2	0
Fc1ccc(CN2CCc3nnc(-c4ccccc4)n3CC2)cc1F	0	10	-1	0
COc1cc(/C=C2\SC(N(C)c3ccc(O)cc3)=NC2=O)ccc1O	-1	13	-3	0
COc1cc(OC)cc(C(=O)NC(=S)Nc2cc([N+](=O)[O-])ccc2F)c1	-1	8	6	1
COc1ccc(NC(=O)C2(C)CC3c4ccccc4C2c2ccccc23)cc1 (configuration not stated)	1	0	8	1.9*
COc1cc(OC)cc(C(=O)NN=C2CCN(C)CC2)c1	1	51*	18	0
O=C1c2cccc3cc([N+](=O)[O-])cc(c23)C(=O)N1/N=C/c1ccc2c(c1)OCO2	0	0	19	0
CCNc1nc(Nc2cc(OC)c(OC)c(OC)c2)c2ncn(Cc3ccc(C(F)(F)F)cc3)c2n1	1	52*	5	0
CC(=O)N(/C=C1\Sc2ccccc2C1=O)c1ccc(C)c(C)c1	-3	86*	4	0

From PubChem
